{"source": "ChEMBL document CHEMBL3988442", "about": "“University of Dundee, Small-Polar-MMV Screening Library” (2021)", "note": "Among all 48,000 compounds or so, about 13,000 (27%) showed an effect of 50% or more. This is one part of the list."}
{"test_system": "Wolbachia pipientis", "assay": "Anti-Wolbachia Cell-Based Screen", "type": "functional", "set-up": "scale not given: in the data most compounds retested in dose-response had high values", "settings": "5 µM", "units": {"Percent Effect": "%"}}
{"smiles": "c1cc(CN2CCN(Cc3cscn3)CC2)cs1", "Percent Effect": -0.1438}
{"smiles": "Cc1cnc(C)c(N2CCC(c3nnc(CN(C)C)n3C3CC3)CC2)n1", "Percent Effect": 5.849}
{"smiles": "CN1CC(c2cc(O)nc(NCc3ccccc3Cl)n2)CC1=O", "note": "(stereo not drawn)", "Percent Effect": 83.2}
{"smiles": "CCCn1cc(C(=O)NCCc2ccncc2)c(C)n1", "Percent Effect": -13.4}
{"smiles": "Cc1ccccc1C1(C(=O)N2CCOC(C)C2)CCOCC1", "note": "(stereo not drawn)", "Percent Effect": -22.89}
{"smiles": "Cc1ccc(N2C[C@H]3OCC[C@H]3[C@H](C(=O)NC3CCCC3)C2)nn1", "Percent Effect": 11.3}
{"smiles": "O=C(NC[C@H]1OC[C@@H]2CCN(Cc3ccco3)C[C@@H]21)c1ccsc1.O=C(O)C(F)(F)F", "Percent Effect": 14.6}
{"smiles": "CC(C)c1noc(CN(C)C(c2ccc(F)cc2)c2cccnc2)n1", "note": "(stereo not drawn)", "Percent Effect": 7.35}
{"smiles": "N#Cc1cn[nH]c1NCc1cc(Br)ccc1O", "Percent Effect": 83.36}
{"smiles": "O=C1CC2(CCSC2)C(=O)N1CCCc1ccccc1", "note": "(stereo not drawn)", "Percent Effect": -8.478}
{"smiles": "COc1cccc(-c2nc3c([nH]2)CCNC3)c1F", "Percent Effect": -6.974}
{"smiles": "CCCc1ccc(OC23CCCN(CC2)C3)c(OC)c1", "note": "(stereo not drawn)", "Percent Effect": 112.6}
{"smiles": "CC(=O)N1CC[C@H]2CC(=O)N(C3CC3)CC[C@H]2C1", "Percent Effect": -2.772}
{"smiles": "O=C(NCc1ccccn1)c1cncc(C2CCCN2)n1", "note": "(stereo not drawn)", "Percent Effect": 138.1}
{"smiles": "Cn1cc(-c2ccnc(NCC3CCN(Cc4ccccc4)C3)n2)cn1", "note": "(stereo not drawn)", "Percent Effect": 1.277}
{"smiles": "CC(C)CS(=O)(=O)N1C[C@H]2C[C@H](C(=O)N(C)C)[C@@H](C1)O2", "Percent Effect": 117.8}
{"smiles": "CC(C)(C)OC(=O)N1CCN(S(C)(=O)=O)C2(CCCCC2)C1", "Percent Effect": 138.8}
{"smiles": "CCc1nccn1C1CCCN(C(=O)c2cc[nH]n2)C1", "note": "(stereo not drawn)", "Percent Effect": 5.506}
{"smiles": "CS(=O)(=O)CCN1CCC2(CCCN(C3CCOCC3)C2=O)C1", "note": "(stereo not drawn)", "Percent Effect": -2.931}
{"smiles": "CN(C)CC(=O)N1CCc2sc(C(=O)N3CCN(C)CC3)cc21", "Percent Effect": 110.2}
{"smiles": "COCC1CN(C(=O)c2cccs2)Cc2nccn2C1", "note": "(stereo not drawn)", "Percent Effect": -51.2}
{"smiles": "CN(Cc1nccn1C)C1CCCN(CCCc2ccccc2)C1", "note": "(stereo not drawn)", "Percent Effect": 7.706}
{"smiles": "COc1ccc2c(c1)C(C(=O)N(C)CCCc1cnn(C)c1)CC(=O)N2", "note": "(stereo not drawn)", "Percent Effect": -51.57}
{"smiles": "COc1ccc(C(C)C)cc1C1CC(=O)NCc2nc(N(C)C)sc21", "note": "(stereo not drawn)", "Percent Effect": -38.77}
{"smiles": "COc1cc(N2CCC3(CCCN3Cc3cnn(C)c3)CC2)ncn1.O=C(O)C(F)(F)F", "Percent Effect": 0.3231}
{"smiles": "Cc1cc(NCc2ccccc2CN2CCCCC2)n2ncnc2n1", "Percent Effect": -7.326}
{"smiles": "Cc1ccc(C2CN(Cc3cnc(-c4cccnc4)s3)CCO2)o1", "note": "(stereo not drawn)", "Percent Effect": 6.287}
{"smiles": "CCc1noc(C)c1C(=O)NCc1c(C)nn(CCOC)c1C", "Percent Effect": -2.688}
{"smiles": "Cc1nn(C)c2nc(N(CCN(C)C)C3CCCC3)sc12", "Percent Effect": -1.05}
{"smiles": "CCC(=O)N(C)CC(=O)Nc1ccc(Br)cn1", "Percent Effect": -3.099}
{"smiles": "C=Cc1cccc(CN2C[C@H]3CC[C@@H]2CN(Cc2c(C)noc2C)C3)c1", "Percent Effect": -8.639}
{"smiles": "O=C(Nc1cc(-c2cccnc2)no1)C1CCC1", "Percent Effect": 9.123}
{"smiles": "COCCNC(=O)c1ccc(NCc2csc(C)n2)cc1Cl", "Percent Effect": 103.1}
{"smiles": "COc1ccc(-c2cc(CN)ccc2F)c(OC)c1OC", "Percent Effect": 2.502}
{"smiles": "CC(NC(=O)COc1cccc[n+]1[O-])C1CC1", "note": "(stereo not drawn)", "Percent Effect": -6.842}
{"smiles": "CCn1c(CNC(=O)c2ccc(N(C)C)nc2)nc2ccccc21", "Percent Effect": 8.635}
{"smiles": "CCS(=O)(=O)N1CCCn2c(nc(CN3CCCC3)cc2=O)C1", "Percent Effect": 124.6}
{"smiles": "Cc1cc(CN(C)C2CCCN(Cc3noc(C4CC4)n3)C2)no1", "note": "(stereo not drawn)", "Percent Effect": 1.987}
{"smiles": "CO[C@@H]1CCN(Cc2cnn(C)c2)[C@@H]2CN(Cc3ccco3)C[C@@H]21.O=C(O)C(F)(F)F.O=C(O)C(F)(F)F", "Percent Effect": 6.003}
{"smiles": "CCn1nc(C)c2nnn(CC(=O)Nc3c(C)cccc3C)c(=O)c21", "Percent Effect": 15.34}
{"smiles": "CNC(=O)C(C)CN(C)C(=O)Nc1ccc(F)c(-n2cccc2)c1", "note": "(stereo not drawn)", "Percent Effect": -4.138}
{"smiles": "CC(C)Cc1noc(CN2CCN(C(=O)c3cccc(F)c3)CC2)n1", "Percent Effect": 1.261}
{"smiles": "O=C(C[C@@H]1COC[C@H]2CN(CC3CC3)C[C@@H]12)N1CCCCO1.O=C(O)C(F)(F)F", "Percent Effect": -10.75}
{"smiles": "Cn1cc(CN2CC[C@@H]3[C@H]2CCC(=O)N3c2ccccc2)cn1.O=C(O)C(F)(F)F", "Percent Effect": 107.5}
{"smiles": "Cc1ccc(-c2cn3c(n2)CO[C@@H](CNCc2nccn2C)C3)cc1", "Percent Effect": -11.82}
{"smiles": "Cc1nc(CC(=O)N2CCC(c3nn(C)c4ncccc34)CC2)cs1.Cl", "Percent Effect": 92.52}
{"smiles": "O=C(N1CCCC1)N1CCC(Nc2ccncn2)CC1", "Percent Effect": 4.287}
{"smiles": "CCN(CC)c1ccc(CNC(=O)c2ccc(=O)[nH]n2)cn1", "Percent Effect": -14.62}
{"smiles": "CC(C)c1cc(C(=O)NCCN2CCCS2(=O)=O)n[nH]1", "Percent Effect": -2.781}
{"smiles": "CC(C)(C)OC(=O)N1CCC(C(=O)NC2CCS(=O)(=O)C2)CC1", "note": "(stereo not drawn)", "Percent Effect": 6.733}
{"smiles": "CC(C(=O)NCc1ccc(N2CCNC(=O)C2)cc1)n1cncn1", "note": "(stereo not drawn)", "Percent Effect": -3.383}
{"smiles": "Cc1nn(-c2ccccc2)c(C)c1CNC1CCc2ncnn2C1", "note": "(stereo not drawn)", "Percent Effect": 1.377}
{"smiles": "CC(C)=CCN1C[C@H]2CC[C@@H]1CN(C(=O)c1ccc3[nH]cnc3c1)C2", "Percent Effect": 1.607}
{"smiles": "Cc1ncsc1C(=O)N1CCC(c2ccc3c(NC(C)C)n[nH]c3n2)C1", "note": "(stereo not drawn)", "Percent Effect": 170.9}
{"smiles": "CCc1cc(NCC(N)=O)nc(N2CCCCC2)n1", "Percent Effect": 3.256}
{"smiles": "Cc1ccccc1CNc1ccc(S(N)(=O)=O)c(C(F)(F)F)c1", "Percent Effect": -19.7}
{"smiles": "CCCc1ccc(OCCNCc2ccco2)c(OC)c1.Cl", "Percent Effect": -10.12}
{"smiles": "NC(=O)NC(CC(=O)N1CCc2sccc2C1)c1ccccc1F", "note": "(stereo not drawn)", "Percent Effect": 105.1}
{"smiles": "CCc1ccc(CNC(=O)CCc2nnc(-c3ccc(C)s3)o2)nc1", "Percent Effect": 18.56}
{"smiles": "Cc1ncsc1C(=O)NCc1ccc(-c2n[nH]cc2C(=O)N(C)C)cc1", "Percent Effect": 72.18}
{"smiles": "Cc1ccc(N2CC[C@H](OCC3CC3)[C@@H]2Cc2ccncc2)nn1", "Percent Effect": 112.9}
{"smiles": "Cc1cc(CNC(=O)Nc2cccc(COCCOC(C)C)c2)no1", "Percent Effect": 4.138}
{"smiles": "CCOc1ncccc1CNC(=O)N1CCCC1c1ccncc1", "note": "(stereo not drawn)", "Percent Effect": 0.3129}
